Source: PubChem BioAssay (National Center for Advancing Translational Sciences (NCATS))
S16 viability: Cell viability qHTS assay in S16 Pmp22-F2sN cells | Potency, µM (highest dose often 57.5 µM), for the others: top-dose activity change, negative = cytotoxicity, usual class: cytotoxic | AID 1508642, 2021 | hit rate 0.48% among 43,000 | S16 Pmp22-F2sN Schwann cells viability, CellTiter-Glo, 24 h; note: potency is the fitted concentration of half-maximal effect; % is set by controls: 0 for no effect and ±100 for the full control effect; nearly all actives have a fitted effect of over 65% in size
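Seed 500-1,000 S16 Pmp22-F2sN cells per well in phenol-red-free DMEM with 10% heat-inactivated FBS; pin-add 23 nL compound; incubate 24 h at 37C; add CellTiter-Glo, wait 15 min protected from light; read luminescence.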
PMP22 txn prim: Cell-based coincidence reporter assay to measure PMP22 gene transcription in S16 Pmp22-F2sN cells - Primary screen. AID 1508649, 2021. Potency, µM (doses to about 57.5 µM), inactives show at the highest dose activity change, negative = inhibition, hits mostly inhibitors. S16 Pmp22-F2sN Schwann cells (luciferase reporters placed in the Pmp22 gene), FLuc/NLuc coincidence luminescence, 24 h. hit rate 2% among 43,000; active = clear falling dose curves in both reporters; inconclusive = both reporters move, but less clearly or upward; inactive = either reporter flat; the % is the NLuc reporter signal; note: potency is the fitted concentration of half-maximal effect; % is set by controls: 0 for no effect and ±100 for the full control effect
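Luminescent read-out of sequential FLuc and NLuc signals from a reporter embedded in the Pmp22 3' UTR of S16 Schwann cells, taken after 24 h compound exposure at 37C; compounds reducing both signals score as inhibitors of expression.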
p53null 39C tox: qHTS Screen for Compounds that Selectively Target Cancer Cells with p53 Mutations: Cytotoxicity of p53 Null Cells at the Nonpermissive Temperature; H1299 p53-null (neo) cells, 39C, ATPlite viability, 24 h; Potency, µM (highest dose often 46.1 µM), without a hit: top-dose activity, negative = cell killing, hits mostly cytotoxic; hit rate 0.97% among 55,000; AID 904, 2007;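 note: potency is the fitted concentration of half-maximal effect; 0% = DMSO only and -100% = full killing by 100 µM tamoxifen; nearly all actives have a fitted effect of over 50% in size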
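Concentration-response (up to 46 uM) was run for 24 h at the nonpermissive 39C on H1299-p53A138V or H1299-neo cells. ATP content was measured with ATPlite luminescence. AC50 values were Hill-modeled after normalizing between DMSO and 100 uM tamoxifen killing.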
SKOV3 invasion: Primary qHTS assay for Inhibitors of ovarian cancer metastasis using an organotypic tumor microenvironment (TME) model | SKOV3ip1-GFP adhesion/invasion on 3D omental model, fluorescence | Potency, µM (series often up to 45.8 µM), for inactives: at the top dose activity change, negative = inhibition, hits mostly inhibitors | hit rate 0.1% among 46,000 | AID 1963576, 2024;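 note: potency is the fitted concentration of half-maximal effect; plate controls were DMSO wells for no effect and tomatine positive control wells for full effect; nearly all actives have a fitted effect of over 65% in size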
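A 3D layer of primary human omental fibroblasts, mesothelial cells, fibronectin and collagen I, grown 48 hr, received SKOV3ip1-GFP cells in serum-free medium plus compounds at 0.36-46 umol/L. After 2 hr RT and 16 hr 37 C, fixed adherent GFP cells were counted; normalized to DMSO and tomatine.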
mTORC1 inh: Acumen qHTS Assay for Inhibitors of the mTORC1 Signaling Pathway in MEF (Tsc2-/-, p53-/-) Cells: Sytravon. Tsc2-/- p53-/- MEF, phospho-rpS6 immunofluorescence/PI, 24 h. Potency, µM (top dose mostly 38.3 µM), inactives show at the highest dose activity change, negative = inhibition, actives largely listed as inhibitors. hit rate 0.78% among 44,000. AID 493208, 2011;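 note: potency is the fitted concentration of half-maximal effect; plate controls were DMSO for no effect and rapamycin for full effect; nearly all actives have a fitted effect of over 50% in size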
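Readout is phospho-S6 Alexa 488 signal normalized to PI per well, reported as % active cells with thresholds set from rapamycin (7.5 nM) and DMSO controls. Cells: Tsc2-/-, p53-/- MEFs, 24 hrs compound at 37 C; PI cell number serves as viability.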
p53null 32C kill: qHTS Screen for Compounds that Selectively Target Cancer Cells with p53 Mutations: Cytotoxicity of p53 Null Cells at the Permissive Temperature. H1299-neo p53 null cells, ATP luminescence, 24 h, 32C. Potency, µM (series often up to 46.1 µM), for the others: at the top dose activity change, negative = cytotoxicity, actives largely listed as cytotoxic. AID 903, 2007. hit rate 0.62% among 55,000;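 note: potency is the fitted concentration of half-maximal effect; 0% = DMSO only and -100% = full killing by 100 µM tamoxifen; nearly all actives have a fitted effect of over 55% in size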
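ATP-content luminescence in p53-null H1299-neo cells after 24 h compound exposure (up to 46 uM) at 32C permissive temperature; 0% and 100% killing set by DMSO and 100 uM tamoxifen; Hill-equation AC50.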
NLuc sat counter: Biochemical NLuc saturation counterscreen for small molecule modulators of PMP22 gene expression - Nano-Glo assay | shares compounds with PMP22 txn prim | Secreted NLuc enzyme (filtered S16 cell medium), Nano-Glo luminescence | Potency, µM (top dose mostly 57.5 µM), without a hit: at the highest dose activity change, negative = inhibition, actives largely listed as inhibitors | hit rate 4% among 690; note: potency is the fitted concentration of half-maximal effect; % is set by controls: 0 for no effect and ±100 for the full control effect
NLuc Km counter: Biochemical coelenterazine-based NLuc counterscreen for small molecule modulators of PMP22 gene expression - Km assay; shares compounds with PMP22 txn prim; secreted NLuc enzyme, coelenterazine luminescence, Km conditions; Potency, µM (top dose mostly 57.5 µM), inactives show at the top dose activity change, negative = inhibition, hits mostly inhibitors; hit rate 5% among 690; note: potency is the fitted concentration of half-maximal effect; % is set by controls: 0 for no effect and ±100 for the full control effect
FLuc counter: Biochemical FLuc counterscreen for small molecule modulators of PMP22 gene expression; shares compounds with PMP22 txn prim; purified P. pyralis FLuc, luminescence, 10 min; Potency, µM (series often up to 57.5 µM), for the others: at the top dose activity, negative = inhibition, hits mostly inhibitors; 690 tested, under 10 active; note: % of control where 0% means no effect
Target sequence (P08659 whole entry, looked up): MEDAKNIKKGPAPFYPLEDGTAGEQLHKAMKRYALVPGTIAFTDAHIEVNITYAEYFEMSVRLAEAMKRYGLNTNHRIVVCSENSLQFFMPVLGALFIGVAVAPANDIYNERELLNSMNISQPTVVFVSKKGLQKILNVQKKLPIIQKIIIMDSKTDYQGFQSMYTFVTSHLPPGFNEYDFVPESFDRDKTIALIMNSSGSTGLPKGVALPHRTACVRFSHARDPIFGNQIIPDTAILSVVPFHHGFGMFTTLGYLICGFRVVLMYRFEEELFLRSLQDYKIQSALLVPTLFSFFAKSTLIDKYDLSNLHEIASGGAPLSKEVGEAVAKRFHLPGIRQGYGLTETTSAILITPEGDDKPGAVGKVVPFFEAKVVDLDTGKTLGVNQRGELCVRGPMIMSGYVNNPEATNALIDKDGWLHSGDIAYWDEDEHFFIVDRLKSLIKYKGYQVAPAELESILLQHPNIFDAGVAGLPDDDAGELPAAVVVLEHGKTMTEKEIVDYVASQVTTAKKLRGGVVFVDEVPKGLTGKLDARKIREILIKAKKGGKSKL
S16 F2sN tox cnf: Cell viability qHTS assay in S16 Pmp22-F2sN cells - Confirmatory screen. shares compounds with PMP22 txn prim. S16 Schwann cells viability, CellTiter-Glo ATP luminescence, 24 h. Potency, µM (highest dose often 57.5 µM), for the others: at the highest dose activity change, negative = viability loss, hits mostly cytotoxic. hit rate 7% among 690; note: potency is the fitted concentration of half-maximal effect; % is set by controls: 0 for no effect and ±100 for the full control effect
PMP22 txn conf: Cell-based coincidence reporter assay to measure PMP22 gene transcription in S16 Pmp22-F2sN cells - Confirmatory screen. Potency, µM (top dose mostly 57.5 µM), without a hit: at the highest dose activity change, negative = inhibition, hits mostly inhibitors. hit rate 22% among 690. S16 Schwann cells Pmp22-F2sN, dual luciferase, 24 h. shares compounds with PMP22 txn prim; active = clear falling dose curves in both reporters; inconclusive = both reporters move, but less clearly or upward; inactive = either reporter flat; the % is the FLuc reporter signal; note: potency is the fitted concentration of half-maximal effect
* hit, by the source's call; i = inactive; ? = inconclusive; . = no result shown. This is a sample that favours compounds with a hit; in the whole collection about 3.1% have one here. Unless noted, calls come from the whole dose curve; as a rule, active = well fitted curve in the direction sought with a large enough effect; inconclusive = small, poorly fitted or top-dose-only effect, or another doubt; inactive = no such curve, though single readings can be large; an effect the other way counts as inactive or inconclusive.

SMILES	S16 viability	PMP22 txn prim	p53null 39C tox	SKOV3 invasion	mTORC1 inh	p53null 32C kill	NLuc sat counter	NLuc Km counter	FLuc counter	S16 F2sN tox cnf	PMP22 txn conf
CCOC(=O)N[C@@H]1CC[C@@H]2[C@@H](C1)C[C@H]1C(=O)O[C@H](C)[C@H]1[C@@H]2C=Cc1ccc(-c2cccc(F)c2)cn1	.	.	.	1%	.	.	.	.	.	.	.
Cc1ccc(CCNc2ncnc3onc(-c4ccc(Cl)cc4)c23)cc1	-17%	?	?	i	2%	-6%	.	.	.	.	.
COc1ccc(-n2c(=O)c3c(c4cc(OC)ccc4n3C)n(CCC(C)C)c2=O)cc1	8%	2.1µM*	10%	10%	1%	1%	-18%	-2%	3%	9%	-21%
COc1cc(NC(=O)N2CCC(CN3CCOCC3)CC2)cc(OC)c1OC	14%	-46%	-5%	-7%	-8%	-9%	-7%	1%	-6%	2%	7%
CC(C)OCCCNc1ncnc2sc3c(c12)CCCC3	-10%	14µM*	-8%	i	-20%	-3%	-3%	-3%	-9%	-7%	-6%
C[C@@H](O[C@H]1OCCN(Cc2n[nH]c(=O)[nH]2)[C@@H]1c1ccc(F)cc1)c1cc(C(F)(F)F)cc(C(F)(F)F)c1	.	.	.	-12%	.	.	.	.	.	.	.
CCOC(=O)N1CCN(Cc2nc3cc(NC(=O)C(C)C)ccc3n2C(C)C)CC1	?	6.3µM*	-3%	i	?	4%	-14%	4%	6%	4%	-18%
O=C1C2=C(Nc3ccccc3SC2c2ccc(Cl)c(Cl)c2)c2ccccc21 (configuration not stated)	?	?	42%	-25%	-8%	37%	.	.	.	.	.
